# Assay outcomes (PubChem)
# Rows were chosen to be rich in hits. Some 9.3% of all compounds tested hit in one or more screens of this group.
# NPC1 promoter act: qHTS Assay for NPC1 Promoter Activators. Huh7 NPC1 promoter luciferase reporter, 24 h. Potency, µM (titrated, usually from 9.22 µM), without a hit: top-dose activation, actives largely listed as activators. hit rate 2.4% among 320,000; note: % of control where 0% means no effect; nearly all actives have a fitted effect of over 60% in size
#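 Stable NPC1-promoter luciferase Huh7 line; cpd (DMSO) 24 h, 37 °C, 5% CO2; Amplite luciferase reagent 10 min RT; luminescence readout. qHTS format.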
# ELG1 genotox: qHTS screen for small molecules that induce genotoxicity in human embryonic kidney (HEK293T) cells expressing luciferase-tagged ELG1; HEK293T ELG1-luciferase reporter, luminescence, 16 h; Potency, µM (doses to about 46 µM), for inactives: at the highest dose activity change, positive = activation, usual class: activators; hit rate 1.3% among 330,000; note: % of control where 0% means no effect; nearly all actives have a fitted effect of over 60% in size
#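 Reporter readout depends on ELG1 protein level, which increases with genetic stress. After 16 hr compound exposure at 37 °C, luciferase activity was quantified using ONE-Glo.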
# ELG1 repair inh: qHTS screen for small molecules that inhibit ELG1-dependent DNA repair in human embryonic kidney (HEK293T) cells expressing luciferase-tagged ELG1; HEK293T ELG1-luciferase reporter, luminescence, 16 h; DNA damage induced by 5-fluorouridine; Potency, µM (titrated, usually from 46.1 µM), inactives show at the top dose activity change, negative = inhibition, usual class: inhibitors; hit rate 2.3% among 330,000; note: % is set by controls: 0 for no effect and ±100 for the full control effect; nearly all actives have a fitted effect of over 55% in size
#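 HEK293T cells expressing luciferase-tagged ELG1 (2,000/well) received 5-Fluorouridine plus compound or DMSO for 16 hr at 37 °C. Luciferase was read by ONE-Glo luminescence after 30 min at room temperature.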
# Rab9 prom act: qHTS Assay for Rab9 Promoter Activators; Huh7 Rab9 promoter-luciferase reporter, luminescence, 24 h; Potency, µM (top dose mostly 9.22 µM), inactives show top-dose activation, negative = inhibition, usual class: activators; hit rate 2.8% among 320,000; note: % of control where 0% means no effect; nearly all actives have a fitted effect of over 60% in size
#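 Huh7 cells stably carrying a Rab9 promoter-luciferase reporter, 1500 cells per well in OP-MEM I with 10% FBS, treated with compound 24 hours at 37C. Luciferase activity read by luminescence after 10 minutes with Amplite reagent.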
# FLuc counter: qHTS profiling assay for firefly luciferase inhibitor/activator using purifed enzyme and Km concentrations of substrates (counterscreen for miR-21 project) | hit rate 6.9% among 360,000 | Potency, µM (top dose mostly 57.5 µM), for the others: at the highest dose activity change, negative = inhibition, hits mostly inhibitors | AID 588342, 2011 | Luciferin 4-monooxygenase (Photinus pyralis), P08659 | purified FLuc, Km substrates, luminescence inhibition;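 note: plate controls were vehicle for no effect and reference inhibitor for full effect; nearly all actives have a fitted effect of over 55% in size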
# Target sequence (P08659 whole entry, looked up): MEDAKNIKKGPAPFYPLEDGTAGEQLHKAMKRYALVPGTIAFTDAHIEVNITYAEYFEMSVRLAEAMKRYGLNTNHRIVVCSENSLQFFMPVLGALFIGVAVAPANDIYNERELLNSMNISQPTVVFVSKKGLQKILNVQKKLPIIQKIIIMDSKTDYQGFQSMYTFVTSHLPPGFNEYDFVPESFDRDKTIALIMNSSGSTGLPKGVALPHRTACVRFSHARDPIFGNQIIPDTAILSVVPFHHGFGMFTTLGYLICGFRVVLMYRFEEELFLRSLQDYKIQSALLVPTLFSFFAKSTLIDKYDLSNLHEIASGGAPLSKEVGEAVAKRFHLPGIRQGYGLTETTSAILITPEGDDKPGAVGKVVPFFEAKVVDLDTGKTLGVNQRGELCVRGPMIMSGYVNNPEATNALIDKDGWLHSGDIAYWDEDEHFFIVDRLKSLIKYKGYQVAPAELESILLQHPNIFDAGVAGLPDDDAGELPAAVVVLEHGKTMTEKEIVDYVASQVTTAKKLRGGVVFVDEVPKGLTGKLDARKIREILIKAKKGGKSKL
#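 Biochemical qHTS of compounds, final roughly 60 µM downward over six points, against 10 nM purified firefly luciferase using Km concentrations of substrates (10 uM D-luciferin, 10 uM ATP) in Tris acetate pH 7.5 buffer; luminescence output.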
# SMN2 splice up: qHTS Assay for Enhancers of SMN2 Splice Variant Expression; HEK293 SMN2-luciferase splicing reporter, luminescence, 30-36 h; Potency, µM (titrated, usually from 46.1 µM), for the others: top-dose activity change, positive = activation, actives largely listed as activators; hit rate 2.8% among 210,000; AID 1458, 2008; note: % of control where 0% means no effect; nearly all actives have a fitted effect of over 55% in size
#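 HEK293 cells carry an SMN2 […]–luciferase reporter in which exon 7 inclusion puts luciferase in frame. Cells were plated 10-12 h before compound addition, then incubated 30-36 h at 37C. ONE-Glo luminescence was read; sodium butyrate at 4.5 mM final served as control.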
# Numbers without * were called inactive; ? = inconclusive; . = no result shown; [ ] = another dose, or the depositor's remark. Calls come from the whole dose curve; as a rule, active = well fitted curve in the direction sought with a large enough effect; inconclusive = small, poorly fitted or top-dose-only effect, or another doubt; inactive = no such curve, though single readings can be large; an effect the other way counts as inactive or inconclusive. Potency is the fitted concentration of half-maximal effect.
SMILES,NPC1 promoter act,ELG1 genotox,ELG1 repair inh,Rab9 prom act,FLuc counter,SMN2 splice up
COc1ccc(CCNC(=O)C2CCC(=O)N2S(=O)(=O)c2ccc(C)cc2)cc1 (stereo unspecified),1%,-1%,-4%,4%,0%,.
COc1cc(/C=N/NC(=O)c2ccccn2)ccc1OC(=O)c1ccc(Br)cc1,?,?,?,24%,-8%,.
Cc1cc(C)c2[nH]c(=O)c(CN(Cc3cccs3)C(=S)NCC3CCCO3)cc2c1 (stereo unspecified),1%,-4%,26µM*,-2%,-2%,-11%
CC1CCN(S(=O)(=O)c2ccc3c(c2)CCN3C(=O)Nc2cccc(Br)c2)CC1,.,.,.,.,-1%,1%
O=C(O)c1ccc2c3n(nc2c1)-c1ccc(Cl)cc1CO3,?,1%,1%,?,1.9µM*,.
COc1ccc(S(=O)(=O)NCCC(=O)OCC(=O)NC2CC2)cc1,.,1%,5%,.,.,.
CC1=NN(C(N)=S)C(=O)C1N=Nc1ccc(Cl)cc1Cl (stereo unspecified),3.2µM*,?,?,4.5µM*,24µM*,.
O=C1c2ccccc2S(=O)(=O)N1Cc1nc2ccccc2s1,?,16%,?,-11%,19µM*,-69%
CCOc1ccc(N2CC(C(=O)NCCc3ccccc3)CC2=O)cc1 (stereo unspecified),0%,-3%,-1%,-5%,1%,.
Cn1nc(C(=O)OCC(=O)c2ccc(Cl)cc2)c2ccccc2c1=O,.,2%,6%,.,.,.
COc1ccc(C)cc1NC(=O)n1ncc2c(C)cccc21,25%,3%,8%,28%,7.6µM*,.
O=C(COC(=O)CNC(=O)c1ccc(Cl)cc1Cl)NCC1CCCO1 (stereo unspecified),-6%,0%,19%,-3%,-2%,.
C/C(=N/NC(=O)c1cccs1)c1cccs1,?,?,?,2.5µM*,11µM*,.
c1ccc2[nH]c(-c3cscn3)nc2c1,?,?,?,?,13µM*,13µM*
COc1cc2ccccc2nn1,-6%,-3%,3%,-3%,5%,.
O=C(CN(Cc1ccco1)Cc1ccco1)Nc1cc(S(=O)(=O)N2CCCCC2)ccc1Cl,-6%,-8%,26µM*,-12%,.,.
CCn1c(SCC(=O)Nc2ccc(C(C)=O)cc2)nc2ccccc21,?,16µM*,?,?,?,?
CC(C)c1ccc(NC(=O)C(=O)C2C(=O)Nc3ccccc32)cc1 (stereo unspecified),7%,5%,?,21%,?,11%
COCC1CCN(C(=O)c2cc(COc3cc(C)c(Cl)c(C)c3)on2)C1 (stereo unspecified),?,6%[9.26 µM],?,4.5µM*,17µM*,.
Cc1cc(C)[n+]2[nH]c(N)c(N=Nc3ccccc3)c2n1,9%,0%,?,7%,15µM*,.
COc1ccc(-c2cc3nc4c(c(=O)n3[nH]2)CCC4)cc1,?,?,?,2.8µM*,4.3µM*,10µM*
O=C(NC(=S)Nc1ccc2[nH]ncc2c1)c1ccccc1,?,15%,?,?,?,22%
O=S(=O)(Nc1ccc(-c2cn3c(n2)SCC3)cc1)c1cccs1,-1%,3%,-15%,-9%,-17%,-25%
O=C(c1ccco1)N1CCN(c2ncnc3c2[nH]c2ccccc23)CC1,6%,3%,?,0%,-7%,-33%
